Hits are enriched below; roughly 5.4% of the tested compounds scored in any of these assays.
Calb FLC = C. albicans growth inhibition with fluconazole, primary screen, CaCi-2 strain, Alamar Blue fluorescence. C. albicans CaCi-2 (fluconazole-resistant clinical isolate) + fluconazole, 48 h. growth inhibition, % (concentration not given with the values). hit rate 0.57% among 300,000. AID 1979, 2009;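 active = growth inhibition above about 58% in most replicates, limit read from the data, passing the limit was not always enough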;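 also: all wells also contain fluconazole at 8 µg/ml as a sub-toxic cotreatment; 0% = median of DMSO wells and 100% = median of geldanamycin control wells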
SKKanGAS inh = S. pyogenes SKKanGAS growth inhibitors in kanamycin, primary screen, streptokinase expression inhibitor project, SKKanGAS strain, BacTiter-Glo luminescence; hit rate 1.3% among 300,000; inhibition, % at 7.5 µM; 6 h; AID 1662, 2009;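 active = mean replicate score, as percent of positive control median, at least 50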;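 also: strain carries kanamycin resistance gene driven by streptokinase promoter and grows in 40 µg/ml kanamycin; loss of luminescence reflects streptokinase promoter inhibition or plain growth inhibition; 0% = median of DMSO wells and 100% = positive control at its reference dose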
CSC inhib = cancer stem cell viability inhibitors, primary screen, luminescence; hit rate 1.1% among 300,000; cancer stem cell-like cells viability; inhibition, % at 7.5 µM; in the data active = inhibition above about 75%; tested in HMLE shEcad cells
Mdm2 MdmX PPI = inhibitors of human Mdm2-MdmX association, primary screen, cell-based, luminescence, split luciferase, SaOS-2, uHTS; SaOS-2 split-luciferase Mdm2/MdmX complementation; hit rate 3% among 330,000; inhibition, % at 8 µM; Protein Mdm4 (Homo sapiens) + E3 ubiquitin-protein ligase Mdm2 (Homo sapiens), …; AID 485346, 2010;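 active = inhibition of at least 50% at 8 µM in the primary screen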
Target sequence (O15151 whole entry, looked up): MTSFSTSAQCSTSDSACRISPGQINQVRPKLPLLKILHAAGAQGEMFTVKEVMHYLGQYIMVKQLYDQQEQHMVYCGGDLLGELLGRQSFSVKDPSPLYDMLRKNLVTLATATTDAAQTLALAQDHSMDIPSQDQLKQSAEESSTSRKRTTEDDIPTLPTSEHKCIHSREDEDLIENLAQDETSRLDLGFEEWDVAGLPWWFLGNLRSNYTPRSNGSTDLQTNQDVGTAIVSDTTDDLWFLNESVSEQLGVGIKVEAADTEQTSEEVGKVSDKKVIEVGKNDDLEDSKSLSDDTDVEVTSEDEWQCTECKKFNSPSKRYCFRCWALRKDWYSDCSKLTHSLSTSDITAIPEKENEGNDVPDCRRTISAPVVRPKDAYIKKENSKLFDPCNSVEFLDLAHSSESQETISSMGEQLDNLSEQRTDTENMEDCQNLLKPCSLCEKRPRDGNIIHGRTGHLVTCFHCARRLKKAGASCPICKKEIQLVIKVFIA
Target sequence (Q00987 whole entry, looked up): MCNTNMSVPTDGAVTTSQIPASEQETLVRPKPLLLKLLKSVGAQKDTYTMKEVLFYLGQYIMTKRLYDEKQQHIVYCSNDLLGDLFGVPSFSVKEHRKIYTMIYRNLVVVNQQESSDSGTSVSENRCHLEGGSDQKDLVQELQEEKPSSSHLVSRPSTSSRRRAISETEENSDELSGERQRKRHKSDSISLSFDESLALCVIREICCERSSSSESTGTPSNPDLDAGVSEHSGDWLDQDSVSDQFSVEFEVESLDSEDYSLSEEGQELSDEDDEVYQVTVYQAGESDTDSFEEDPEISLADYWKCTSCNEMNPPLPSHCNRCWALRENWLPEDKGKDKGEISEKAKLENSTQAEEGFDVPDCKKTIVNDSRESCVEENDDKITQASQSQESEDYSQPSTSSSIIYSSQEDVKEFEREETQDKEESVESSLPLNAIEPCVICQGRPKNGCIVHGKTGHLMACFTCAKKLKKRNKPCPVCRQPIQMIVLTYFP
Beta apoptosis = inhibitors of cytokine-induced beta cell apoptosis, primary screen, luminescence; INS-1E cytokine-induced death, ATP luminescence, 48 h; percent of positive-control rescue, neutral wells zero; hit rate 0.8% among 300,000; protection from apoptosis, % (no concentration beside the values);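 active = Every replicate reaches about 75%, or at least half do and their mean reaches it too, limit read from the data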;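 also: 0% = cytokine-treated negative control wells and 100% = positive control rescue; higher means more ATP so stronger rescue from cytokine killing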
MPTP block = mitochondrial permeability transition pore inhibitors, primary screen, biochemical, isolated mouse mitochondria, absorbance; Ca2+ swelling absorbance, 30 min; inhibition, % at 10 µM; hit rate 1.4% among 360,000; AID 602449, 2012;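 active = inhibition of 50% or more, scaled per plate between neutral and stimulator controls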;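 also: 0% = DMSO wells given calcium and 100% = 1 mM EGTA wells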
Mdm2-MdmX conf = Mdm2-MdmX complex disruptors, retested hits, confirmation, luminescence, single concentration. shares compounds with Mdm2 MdmX PPI. inhibition, % at 8 µM. hit rate 55% among 10,000. Mdm2-MdmX binding, luminescent assay. AID 489028, 2010; in the data active = inhibition above about 40%
Full FLuc ctr = full-length luciferase signal inhibition, confirmation, counter-screen for Mdm2/MdmX interaction inhibitor project, cell-based, single concentration, SaOS-2; SaOS-2 full-length luciferase counterscreen, luminescence; shares compounds with Mdm2 MdmX PPI; inhibition, % at 8 µM; hit rate 77% among 6,200;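 active = mean inhibition at 8 µM reaching about 37%, which flags the compound as non-specific, limit read from the data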;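 also: p53-null SaOS-2 cells with luciferase driven by a doxycycline-inducible promoter; compound on cells about two nights before reading with doxycycline added after day one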
Numbers without * were called inactive; ? = inconclusive; / = no result shown.

SMILES | Calb FLC | SKKanGAS inh | CSC inhib | Mdm2 MdmX PPI | Beta apoptosis | MPTP block | Mdm2-MdmX conf | Full FLuc ctr
c1ccc(-c2sc3ccccc3c2-c2ccc(OCCN3CCCCC3)cc2)cc1 | / | / | 71 | 5 | -3 | 0 | / | /
Cc1nc(N/N=C/c2ccc(O)cc2)c2cnn(-c3ccccc3)c2n1 | 58 | ? | -7 | 59* | 1 | 2 | -3 | /
CCCCC[C@H](O)/C=C/[C@H]1CCC(=O)[C@@H]1CCCCCCC(=O)N1CCCCC1CO (some centres not stated) | -3 | 6 | 19 | 60* | -2 | -1 | 44* | 54*
COc1ccc(F)cc1C(=O)C1CCCN(Cc2c[nH]c3ccccc23)C1 (configuration not stated) | ? | -4 | 7 | 53* | -3 | 4 | 27 | /
O=C(COC(=O)c1ccco1)Nc1cccc(S(=O)(=O)N2CCOCC2)c1 | / | / | / | / | / | -1 | / | /
CC(C)(C)NC(=O)C(c1ccc(-c2ccccc2)cc1)n1c(=O)c(-c2ccco2)nc2ccccc21 (configuration not stated) | / | / | / | / | / | 2 | / | /
COc1ccc(C(CNC(=O)c2ccc(S(=O)(=O)N3CC(C)CC(C)C3)cc2)N(C)C)cc1 (configuration not stated) | / | / | 34 | 51* | 6 | 7 | 17 | /
O=C(NC(=S)Nc1ccc(NC(=O)c2cccs2)cc1)c1cc2ccccc2o1 | -7 | -7 | 23 | 52* | 6 | 2 | 30 | /
Cc1cccc([C@@H](NC(=O)OC(C)(C)C)C(=O)OC(C)(C)C)c1 | / | / | -5 | 17 | 5 | 0 | / | /
Cc1ccc(C)c(OCc2cc(C(=O)NC3CCN(Cc4ccccc4)CC3)no2)c1 | 7 | 0 | 12 | 53* | 14 | 4 | 16 | /
O=C1CC(c2ccccc2Br)c2cc3c(cc2N1)CCC3 (configuration not stated) | -9 | -1 | 67 | 58* | 4 | / | 62* | 56*
O=C(CNC(=O)c1ccccc1)N/N=C/c1cc(Br)ccc1O | 3 | -4 | 21 | 40 | 75 | -1 | / | /
COc1ccc(OCc2nc(C#N)c(NCCCn3ccnc3)o2)cc1 | -8 | 2 | / | 26 | 3 | 2 | / | /
COc1cccc(C2c3c(C)nn(-c4ccc([N+](=O)[O-])cc4)c3N=C3C(=O)Nc4ccccc4N32)c1 (configuration not stated) | 45 | 12 | 12 | 41 | 25 | 4 | / | /
O=C(CCl)N1CCCC1c1ccc2c(c1)OCCO2 (configuration not stated) | 8 | 6 | -2 | 75* | -2 | 27 | 33 | 43*
Cc1nc2ccc(NC(=O)C3=NN(C)C(=O)CC3)cc2s1 | / | / | 14 | -28 | 1 | -2 | / | /
CC(=O)Nc1ccc(S(=O)(=O)NC2=NCN(c3ccc([N+](=O)[O-])cc3)CN2)cc1 | 45 | 1 | -5 | 63* | -3 | 0 | 15 | /
CC(C)(C)NC(=O)C(c1ccc(-c2ccccc2)cc1)N(C[C@H]1CC[C@@H]([C@@H]2CC[C@H](CO)O2)O1)C(=O)c1cccc(Cl)c1 (some centres not stated) | / | / | / | 50* | / | -1 | 11 | /
COc1ccc(S(=O)(=O)Nc2ccc(S(=O)(=O)N3CCCCC3)cc2)cc1 | -1 | 0 | 19 | 9 | 0 | -2 | / | /
O=C(CN1CCCC1)N/N=C/c1c(O)ccc2ccccc12 | ? | 32 | 35 | 72* | 51 | -1 | 76* | 39*
O=C1C(=O)N(c2nccs2)C(c2ccccc2)/C1=C(\O)c1ccc2c(c1)OCCO2 (configuration not stated) | -9 | 13 | 42 | 74* | -6 | -1 | 88* | 21
COc1ccc(CCn2c(=N)c(C(=O)NCC3CCCO3)cc3c(=O)n4cccc(C)c4nc32)cc1 (configuration not stated) | 2 | 4 | 4 | 53* | 33 | 0 | 32 | /
CC(=O)c1ccccc1C(=O)N1CCCC(CNC(=O)c2ccccc2Cl)C1 (configuration not stated) | 8 | -1 | 0 | -7 | -1 | 2 | / | /
CC(/C=C/C=C/c1ccccc1)=N\NC(=O)c1cccnc1 | 17 | -3 | -11 | -6 | 3 | 0 | / | /
Cc1ccc(CNC(=O)/C=C/c2c(Cl)cccc2Cl)cc1 | -15 | 1 | 6 | 55* | -5 | 1 | 8 | /
SMILES | Calb FLC | SKKanGAS inh | CSC inhib | Mdm2 MdmX PPI | Beta apoptosis | MPTP block | Mdm2-MdmX conf | Full FLuc ctr
O=S(=O)(c1cccs1)N1CCN(c2ccnc3cc(Cl)ccc23)CC1 | -5 | 2 | / | 57* | / | 37 | 23 | /
CCCCn1c(CCl)nc2cc(S(=O)(=O)N3CCOCC3)ccc21 | / | / | -12 | 88* | -2 | -1 | 53* | 30
CCN1CCN(c2ccc(NC(=O)CCc3c(C)nc4c(-c5ccc(F)cc5)c(C)nn4c3C)cc2)CC1 | ? | 10 | 81* | 55* | 12 | -6 | 36 | /
Cc1ccc(C(=O)c2cc([N+](=O)[O-])ccc2N2CCCCC2)cc1 | -2 | 0 | 56 | 53* | 10 | 2 | 65* | 96*
Cc1ccc(OCC(=O)NCc2cccnc2)cc1 | -14 | -3 | 3 | -9 | -5 | 2 | / | /
COCCCN=C1NN=C(c2cc(C)n(-c3ccccc3)c2C)CS1 | -4 | 9 | -6 | 13 | -3 | 3 | / | /
Cc1[nH]nc2c1-c1nc3ccccc3nc1C(C)(C)C2 | 39 | 15 | / | 50* | -8 | 1 | 27 | /
O=C(NCC1CCCO1)/C(=C\c1cccc([N+](=O)[O-])c1)NC(=O)c1ccccc1 (configuration not stated) | 7 | / | -13 | 17 | 0 | 0 | / | /
COc1ccc(S(=O)(=O)NCCc2ccccc2)c2cccnc12 | -1 | -2 | -2 | 31 | -5 | 0 | / | /
Cc1[nH]c2ccccc2c1C1=NNC(=Nc2ccc(F)cc2)SC1 | / | / | 35 | 24 | 10 | 1 | / | /
OC(CN1CCN(c2ccc(C(F)(F)F)cn2)CC1)c1ccccc1 (configuration not stated) | -1 | -3 | 27 | 13 | -2 | 1 | / | /

From PubChem
